Assay outcomes from PubChem.
Sampled rows, rich in hits. Any-hit rate of the full collection: about 3.2%.
TbPYK inhibitor: blocks Trypanosoma brucei pyruvate kinase. 410,000 tested, 0.12% active. TbPYK enzyme, Kinase-Glo Plus ATP luminescence, 45 min. Potency, µM (series often up to 76.8 µM), inactives show at the highest dose activity, negative = inhibition, actives largely listed as inhibitors. Q57TT1; also: nearly all actives have a fitted effect of over 50% in size
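TbPYK + substrate in 50 mM TEA pH 7.2, 100 mM KCl, 10 mM MgCl2, 0.05% BSA, 0.01% Tween-20; cpd pinned; ADP 130 uM final; 45 min RT; Kinase-Glo Plus 10 min; luminescence endpoint.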
LmPK inh: blocks Leishmania mexicana pyruvate kinase activity. AID 1721. Potency, µM (top dose mostly 57.5 µM), for the others: at the top dose activity change, negative = inhibition, hits mostly inhibitors. purified LmPK, Kinase-Glo ATP luminescence, 1 h. Q27686. 290,000 tested, 0.37% active
Target sequence (Q27686 whole entry, looked up): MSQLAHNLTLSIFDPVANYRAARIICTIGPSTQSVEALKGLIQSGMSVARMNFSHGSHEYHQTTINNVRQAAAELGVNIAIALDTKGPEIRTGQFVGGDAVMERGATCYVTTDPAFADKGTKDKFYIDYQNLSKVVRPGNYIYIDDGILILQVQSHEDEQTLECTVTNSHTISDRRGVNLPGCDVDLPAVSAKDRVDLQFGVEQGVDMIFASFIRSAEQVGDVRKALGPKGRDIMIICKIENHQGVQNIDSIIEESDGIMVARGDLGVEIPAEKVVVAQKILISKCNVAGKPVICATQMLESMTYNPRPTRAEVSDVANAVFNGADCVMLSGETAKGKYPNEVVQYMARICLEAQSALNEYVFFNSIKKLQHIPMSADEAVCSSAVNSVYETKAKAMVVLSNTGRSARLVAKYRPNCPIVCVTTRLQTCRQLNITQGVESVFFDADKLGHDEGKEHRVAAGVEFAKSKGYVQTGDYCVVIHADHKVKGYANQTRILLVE
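Purified LmPK (0.1 nM) with 0.5 mM PEP and 0.1 mM ADP in imidazole buffer pH 7.2 with MgCl2/KCl, 1 h at room temperature. ATP formed was read by luciferase luminescence and normalized to no-enzyme and uninhibited controls.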
AMA1-RON2 inh: disrupts binding of P. falciparum AMA1 to RON2 | AID 720542 | AlphaScreen AMA1-biotinylated RON2 peptide binding | 360,000 tested, 0.2% active | Potency, µM (doses to about 58.2 µM), inactives show at the highest dose activity change, negative = inhibition, hits mostly inhibitors;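 also: 0% = vehicle wells and -100% = peptide control; nearly all actives have a fitted effect of over 45% in size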
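AMA1 (3D7) with his tag at 25 nM final met compounds first, then biotinylated RON2 peptide at 25 nM; detection used donor plus acceptor beads, 10 µg/mL apiece, read by AlphaScreen after 30 min at room temperature.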
RE007 growth inh: less growth of the S. pombe RE007 Vpr strain; S. pombe RE007 Vpr strain, BacTiter-Glo ATP luminescence, 24 h; Potency, µM (series often up to 92.2 µM), for the others: top-dose activity change, negative = less growth, hits mostly inhibitors; 360,000 tested, 0.21% active; AID 651644; active = well fitted falling curve with a large enough effect; inconclusive = small, poorly fitted or top-dose-only effect; inactive = no such curve, though single readings can be large or run the other way; also: nearly all actives have a fitted effect of over 50% in size
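Fission yeast RE007 carrying one integrated HIV-1 vpr copy, seeded at OD 0.01 in PMG+AL medium with 23 nL pinned compound. Grown 24 h at 30 degrees; viability read by BacTiter-Glo luminescence after 5 min.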
Sm TGR block: blocks Schistosoma mansoni thioredoxin glutathione reductase. Q962Y6. purified TGR, DTNB reduction, TNB absorbance 405 nm. Potency, µM (titrated, usually from 114 µM), for the others: at the top dose activity change, negative = inhibition, usual class: inhibitors. 360,000 tested, 3% active; also: nearly all actives have a fitted effect of over 60% in size
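First, TGR (20 nM dispensed) and NADPH were mixed with compound. Second, a 15 min room-temperature incubation followed. Third, further NADPH and then DTNB were added to start the reaction. Finally, TNB absorbance was monitored kinetically.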
Active calls of the source: *; ? = inconclusive; . = no result given; ! = a repeat was not active; [ ] = dose if it differs, or a comment. Unless noted, calls follow the shape of the dose curve; as a rule, active = well fitted curve in the direction sought with a large enough effect; inconclusive = small, poorly fitted or top-dose-only effect, or another doubt; inactive = no such curve, though single readings can be large; an effect the other way counts as inactive or inconclusive. Unless noted, % is scaled to controls: 0 for no effect and ±100 for the full control effect; potency is read from the fitted curve at half-maximal effect.

SMILES | TbPYK inhibitor | LmPK inh | AMA1-RON2 inh | RE007 growth inh | Sm TGR block
CN(C)C(CNC(=O)c1cccs1)c1cccnc1 (stereo not drawn) | 3% | 4% | 24% | 18% | 0%
COc1ccc(C2C=C(c3ccccc3)Nc3nc(NC(C)=O)nn32)cc1 (stereo not drawn) | 0% | -1% | . | . | 20µM*!
CN(C)c1ccc(CN(CC2CCCO2)C(=O)c2cc3ccccc3o2)cc1 (stereo not drawn) | -4% | . | 16µM* | -5% | -3%
Cn1c2ccccc2c2c(C(=O)O)cn(C3CCCC3)c(=O)c21 | 0% | 10% | 7% | -2% | 2%
COc1cccc(N2CCN(C3CC(=O)N(c4ccc(F)c(Cl)c4)C3=O)CC2)c1 (stereo not drawn) | -8% | 9% | 0% | 28µM* | 50µM*
CC(=O)OCC#CCSc1nnc(-c2cccc(Br)c2)o1 | -8% | . | . | . | 3%
CCn1c(=O)c2cc(C(=O)NCCCN3CCN(c4ccc(F)cc4)CC3)sc2c2ccccc21 | -5% | . | . | . | -5%
N#CC1(C#N)COC23CCCCC2C1(C#N)C(=N)O3 (stereo not drawn) | 4% | 2% | -1% | -13% | 56µM*
CC(c1ncncc1F)[C@](O)(Cn1cncn1)c1ccc(F)cc1F (stereo partly drawn) | 4% | . | . | . | .
COC(=O)N1C(=O)[C@](c2ccccc2)(C2CCCC2)N1C(=O)OC | -13% | 0% | -3% | -9% | 20µM*
CCOc1ccc(N(CC)S(=O)(=O)N2CCCC(C(=O)Nc3ccc(OC)c(OC)c3)C2)cc1 (stereo not drawn) | 6% | . | . | . | -17%
CC#CCN1c2ccccc2[C@]23C[C@@H](C(=O)OC)N(S(=O)(=O)c4ccc(C)cc4)C2=NC(C(=O)OC)=C(C(=O)OC)[C@H]13 | . | 2%[11.5 µM] | . | . | .
CSc1ccc(CCNC(=O)Cn2c(C)c3cnn(-c4ccccc4)c(=O)c3c2C)cc1 | -5% | . | . | . | -4%
O=[N+]([O-])c1cc(Br)c(Nc2ccccc2)c([N+](=O)[O-])c1 | 1% | -5% | 25µM* | -9% | 11µM*
COCCn1c(=O)c(-c2cc(F)cc(F)c2)nc2cnc(Oc3cccc(Cl)c3)nc21 | -2% | . | . | . | .
CCCCCCCCOc1ccccc1C(=O)Nc1ccc(C(=O)OCC[N+](C)(CC)CC)cc1 | -7% | . | . | . | .
O=C(NCCC(=O)N(Cc1ccco1)Cc1cccs1)c1ccccc1Cl | 0% | . | -7% | 0% | 45µM*
CCOC(=O)C1=C(C)N(c2ccccc2)C(=O)/C1=C\c1ccc(O)c(OC)c1 | -15% | ? | ? | -9% | 3.2µM*
CO[C@H]1/C=C/O[C@@]2(C)Oc3c(C)c(O)c4c(O)c(c(/C=N\N5CCN(C6CCCC6)CC5)c(O)c4c3C2=O)NC(=O)/C(C)=C\C=C\[C@H](C)[C@H](O)[C@@H](C)[C@@H](O)[C@@H](C)[C@H](OC(C)=O)[C@@H]1C | 0% | . | . | . | .
CCOc1ccc(NC2=C(OC)C(=O)c3ccccc3C2=O)cc1 | 5% | -16% | 8.9µM* | -27% | -5%
CCC(C(=O)NCCc1ccc(OC)c(OC)c1)n1nc(C)c2sc3ccccc3c2c1=O (stereo not drawn) | 2% | . | . | . | -3%
C=CCn1c(SC(F)F)nc2scc(-c3ccco3)c2c1=O | -3% | 6% | -7% | -14% | 50µM*
Cc1ccc2c(C)c(C(=O)N(Cc3ccc(N(C)C)cc3)C3CCS(=O)(=O)C3)oc2c1 (stereo not drawn) | -6% | 0% | 18µM* | 0% | 2%
CC1=C(C(=O)OC2CCCCCC2)C(c2cccc(Cl)c2)CC(=O)N1 (stereo not drawn) | 1% | . | . | . | 6%
CC[C@H]1OC(=O)C[C@@H](O)[C@H](C)[C@@H](O[C@@H]2O[C@H](C)C[C@H](N(C)C)[C@@H]2O)[C@@H](CC=O)C[C@@H](C)C(=O)/C=C\[C@]2(C)O[C@H]2[C@@H]1C | -7% | . | . | . | .
CCOC(=O)Cc1csc(NC(=O)c2ccoc2C)n1 | -27% | 14µM* | 9% | -30% | -25%
O=C(c1ccc(CNS(=O)(=O)c2ccccc2)cc1)N1CCC2(CC1)OCCO2 | 5% | -6% | 1% | 8% | 40µM*
